# An excerpt weighted towards active compounds, which were near 1.8% of everything screened.
# KLF5 inh: kruppel-like factor 5 inhibition; DLD-1 KLF5 promoter-luciferase reporter, luminescence; hit rate 0.23% among 290,000; inhibition, % at 5 µM;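 active means inhibition above a per-plate limit of that plate's mean compound inhibition plus 3 SD, cut at about 60% in these data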;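 further: higher means less KLF5 promoter-driven luciferase light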
# IEC-6 tox: counter-screen for KLF5 inhibitors: cytotoxicity in IEC-6 cells | IEC-6 cytotoxicity, luminescence viability | inhibition, % at 5 µM | hit rate 0.78% among 290,000 | AID 1825; in the data active means inhibition above about 22%
# APP transl inh: APP translation inhibition; inhibition, % at 2 µM; SH-SY5Y APP 5'UTR-luciferase reporter, luminescence; hit rate 0.82% among 190,000;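 active means inhibition above a set limit, derived from the sample mean plus 3 SD, cut at about 45% in these data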
# Ba/F3 V617F tox: loss of viability in JAK2V617F-driven Ba/F3 cells; inhibition, % at 5.6 µM; hit rate 1.1% among 220,000; Ba/F3 EpoR-JAK2V617F viability, ATP luminescence;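 active means inhibition above the campaign mean plus 3 SD over all tested compounds, cut at about 24% in these data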;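 further: cytokine-independent growth of Ba/F3 cells driven by EpoR plus mutant JAK2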
# BaF3 parental: reduces parental Ba/F3 cell viability, JAK2V617F counter-screen; inhibition, % at 5.6 µM; CellTiter-Glo ATP luminescence; hit rate 1.1% among 220,000;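 active means inhibition above a per-campaign cutoff, the mean inhibition of all tested compounds plus 3 SD, cut at about 27% in these data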
# A number is an active result; i = inactive; nt = no result given.
SMILES,KLF5 inh,IEC-6 tox,APP transl inh,Ba/F3 V617F tox,BaF3 parental
CC1CC(C)CN(CCCCOc2ccc([N+](=O)[O-])cc2)C1 (stereo not drawn),i,i,i,i,i
O=C(Nc1cc(=O)[nH]c(=O)[nH]1)c1cccc(Br)c1,i,i,i,i,36.7
C/C=C/COC(=O)c1[nH]c2c(c1C)C(=O)CC(c1ccc(N(C)C)cc1)C2 (stereo not drawn),i,i,i,i,i
CCOc1ccc2ccccc2c1C(=O)N1CCN(c2ccccc2)CC1,i,24.6,i,46.3,42.4
Oc1ccc(/C=N/Nc2ccc(Cl)nn2)c(O)c1O,i,i,nt,nt,nt
Cc1cc(C(C)(C)C)cc(C)c1Cn1c2[n+](c3ccc(C(F)(F)F)cc31)CCCCC2,i,i,i,48.9,52.9
CCOc1ccc2ccccc2c1/C=N/NC(=O)CC1(C)OCCCO1,i,i,i,i,i
Cc1ccc(-n2nc3cc(C)c(NC(=S)NC(=O)/C=C/c4ccco4)cc3n2)cc1,i,i,i,68,63
COc1ccc(C(=O)COC(=O)CCN=C2NS(=O)(=O)c3ccccc32)cc1OC,i,i,i,i,i
Cc1ccc(C(=O)Nc2nc(C)c(C(=O)Nc3ccc4c(c3)CCC4)s2)cc1,i,i,66.1,i,i
O=C(COc1ccccc1-c1ccccc1)N/N=C/c1cccc2ccccc12,i,i,95.2,i,i
Cc1ccc(C(=O)NC(=S)/C=C2\N(C)c3ccccc3C2(C)C)cc1,i,i,i,i,36.4
Cc1ccccc1NC(=O)/C=C/c1ccc([N+](=O)[O-])s1,i,i,90,80,55
COc1ccc(N(C(=O)c2ccco2)C(C(=O)NC2CCCCC2)c2cccs2)cc1OC (stereo not drawn),i,i,i,i,i
O=C(NCCc1cccnc1)C1CCC(=O)N(Cc2ccc(Cl)cc2)C1 (stereo not drawn),i,i,nt,nt,nt
Cc1ccnc(NC(=O)C2COc3ccccc3O2)c1 (stereo not drawn),i,i,i,i,84.7
COCCCNC1=C(Cl)C(=O)c2ccccc2C1=O,i,i,nt,i,i
COc1ccc2nc(NC(=O)CSc3nccc(C)n3)sc2c1,i,i,i,i,i
C/C(CCC(C)C)=N\NC(=O)COc1ccccc1-c1ccccc1,i,i,94.3,i,i
COc1cccc(C2=NCCc3cc4c(cc32)OCO4)c1OC,i,i,i,i,i
CCOC(=O)C1(CC2CC2)CCN(Cc2ccc(OC)cc2F)CC1,i,i,i,i,80.5
CCOC(=O)C1(Cc2cccc(OC)c2)CCCN(C(=O)CCc2cccnc2)C1 (stereo not drawn),i,i,i,i,i
CC(CN1CCCCC1)OC(=O)c1ccc(Cl)cc1 (stereo not drawn),i,i,i,i,i
CCCc1cc(=O)[nH]c(SCC(=O)Nc2ncc(S(=O)(=O)c3ccc([N+](=O)[O-])cc3)s2)n1,i,i,nt,i,i
O=C(O)c1nccnc1C(=O)Nc1ccc(Cl)cn1,i,i,nt,nt,nt
SMILES,KLF5 inh,IEC-6 tox,APP transl inh,Ba/F3 V617F tox,BaF3 parental
COC(=O)c1sccc1N/N=C/c1cccc(OC)c1O,i,i,i,i,i
CC(=O)Nc1ccc(Nc2nc(-c3cc4ccccc4oc3=O)cs2)cc1,i,i,nt,nt,nt
CCCCc1ccc(N/C(N)=N/c2nc(C)cc(C)n2)cc1,i,i,nt,41.1,35.0
Cc1c(C(=O)N/N=C/c2ccc(N(C)C)cc2)[nH]c2ccc(Cl)cc12,i,i,89.8,i,i
Cc1nn(Cc2ccccc2)c(Cl)c1/C=C/C(=O)OCC(=O)N1CCCC1=O,i,i,i,i,i
Cc1ccc(-n2ncc3c2CCCC3NC(=O)c2ccoc2)cc1C (stereo not drawn),i,i,nt,nt,nt
CCOC(=O)Cn1c2ccccc2n2nc(CCC(=O)O)c(=O)nc12,i,i,i,i,i
C=CCN(c1ccc(C(=O)NCCN2CCOCC2)cc1)S(C)(=O)=O,i,i,nt,nt,nt
COc1ccccc1-[n+]1c(C)cc(/C=C2\Sc3ccccc3N2C)cc1C,i,i,nt,98.8,96.2
Cc1ccc(S(=O)(=O)NC2(C(F)(F)F)C(=O)Nc3c2c(=O)[nH]c(=O)n3-c2ccccc2)cc1 (stereo not drawn),i,i,i,i,i
COc1ccc(C2=NN(CC(=O)Nc3ccccc3C)C(=O)CC2)cc1,i,i,nt,i,57.5
C/C(=N/NC(=O)c1cccs1)c1c(C)[nH]n(-c2nc3ccccc3s2)c1=O,i,42.4,i,48.3,49.1
CCn1c(O)c(N=NC(=S)NCC2CCCO2)c2ccccc21 (stereo not drawn),i,i,i,i,i
CSc1nc(-c2ccc(C)cc2)nc(C(Cl)Cl)n1,i,i,i,i,i
COc1ccc(C(=O)N/N=C/c2c[nH]c3ccccc23)cc1,i,i,nt,nt,nt
O=c1c(Cl)c(NCCCO)cnn1-c1nc2ccccc2[nH]1,i,i,i,33.7,63.3
O=C(CSc1n[nH]c(-c2ccccn2)n1)Nc1ccc(F)cc1,i,i,nt,nt,nt
Cn1c(C(=O)N2CCCC(C(=O)O)C2)cc2sccc21 (stereo not drawn),i,i,i,i,95
COc1ccc2nc(NC(=O)CSc3nc(C)cc(=O)[nH]3)sc2c1,i,i,60.1,i,i
Cc1cc(N/N=C/c2c(O)ccc3ccccc23)nc(-c2ccccc2O)n1,i,i,57.9,i,i
S=C(Nc1ccc(Cl)cc1)N1CCN(C2CCCCC2)CC1,i,i,i,i,36
COc1ccccc1OCC(=O)/C=C1/N(C)c2ccccc2C1(C)C,i,i,i,i,i
O=C(NC(=S)NCCOCc1ccc(Cl)cc1)c1cccnc1,i,i,i,i,i
O=C(NC(=S)N1CCN(c2ccccc2)CC1)c1ccccc1,i,i,nt,nt,nt
CN(C)c1ccc(-c2nc3ccccc3n2C)cc1,i,i,i,44.1,53.1
SMILES,KLF5 inh,IEC-6 tox,APP transl inh,Ba/F3 V617F tox,BaF3 parental
COc1ccc(C2=NCC(CSc3nnc(-c4ccc5c(c4)OCO5)o3)S2)cc1 (stereo not drawn),i,i,i,i,50.6
COc1ccc(-n2c(SC(C)C(=O)Nc3ncc(Cl)cc3Cl)nc3ccccc32)cc1 (stereo not drawn),i,66,i,69,62
CC(=O)Nc1cccc(C(=O)N/N=C/c2ccc(C)o2)c1,i,i,i,i,i
Cc1n[nH]c(C)c1C(=O)CC1(O)C(=O)N(Cc2ccccc2)c2ccc(Br)cc21 (stereo not drawn),i,i,i,i,i
CC(=O)Nc1ccc(S(=O)(=O)N(C)Cc2ccccc2)cc1,i,i,i,i,i
CCc1cccc(OCC2Cn3c(nc4c3c(=O)n(C)c(=O)n4C)O2)c1 (stereo not drawn),i,i,nt,nt,nt
COc1ccc(N2C(=O)C(Cl)=C(Oc3cccc(OC)c3)C2=O)cc1,i,i,49.3,i,i
COc1ccc(-n2cc(CN3CCCC3)c(-c3cccc(F)c3)n2)cc1,i,i,i,i,i
NNC(=O)c1oc2ccccc2c1-n1cccc1,i,i,61.9,i,i
O=C(O)c1ccccc1-n1c(-c2ccccc2)cc2c1CCCC2=O,i,i,i,i,i
NS(=O)(=O)c1ccc(N/N=C/c2cn(-c3ccccc3)nc2-c2cccs2)c([N+](=O)[O-])c1,i,i,i,i,i

# Compound activity (PubChem)
